These results are taken from PubChem BioAssay (Tox21).

A short description of experiment [1]: qHTS assay to identify small molecule agonists of the androgen receptor (AR) signaling pathway in the presence of an antagonist - cell viability counter screen (AID 1259379).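 For activity change, negative = cytotoxicity: MDA-kb2 human breast cancer cells carrying an MMTV luciferase reporter; series mostly up to about 92 µM.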 Note: nearly all actives have a fitted effect of over 25% in size. Note: potency is the fitted concentration of half-maximal effect. A digest of the protocol: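 Nilutamide-containing (3.0uM final) MDA-kb2 cultures, 3,000 cells/well, were treated with compounds across 15 concentrations. After 16 hr at 37C with no CO2, cell viability was determined by CellTiter-Fluor fluorescence in the luciferase assay wells.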
On the technique in general: qHTS replaces the single test concentration by a dilution series.

The nature of experiment [2]: qHTS assay to identify small molecule agonists of the estrogen receptor beta (ER-beta) signaling pathway - cell viability counter screen (AID 1259380). Note: nearly all actives have a fitted effect of over 30% in size. Note: potency is the fitted concentration of half-maximal effect. A digest of the protocol: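 Steps: plate ER-beta-UAS-bla HEK293T cells, rest 6 hr; add compounds in DMSO; incubate 16 hr at 37C, 5% CO2; add FRET substrate 2 hr; add CellTiter-Glo, wait 30 min at room temperature; read luminescence.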

The nature of experiment [3]: qHTS assay to identify small molecule antagonists of the estrogen receptor beta (ER-beta) signaling pathway - cell viability counter screen (AID 1259382). For activity change, negative = cytotoxicity: series mostly up to about 92 µM. Note: nearly all actives have a fitted effect of over 55% in size. Note: potency is the fitted concentration of half-maximal effect. An outline of the steps: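 Viability is scored by CellTiter-Glo luminescence (30 min, room temperature) in ER-beta-UAS-bla HEK293T wells already read for reporter fluorescence. Compound exposure lasts 16 hr at 37C alongside 1nM 17-beta-estradiol in charcoal-stripped serum medium.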

Experiment [4] concerns the target Estrogen receptor (Homo sapiens) (UniProt P03372). Description: qHTS assay to identify small molecule agonists of the estrogen receptor alpha (ER-alpha) signaling pathway in the presence of an antagonist (AID 1259383; calls by dose curve; note: nearly all actives have a fitted effect of over 15% in size; note: potency is the fitted concentration of half-maximal effect; for activation: top concentration of the series differs between compounds). A digest of the protocol: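 Readout was ERE-driven luciferase luminescence in VM7Luc4E2 cells, which express full-length ER-alpha endogenously. Compounds were tested at 15 concentrations for 22hr alongside 10.0nM ICI-182,780 (final concentration).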

Experiment [5] in a line: qHTS assay to identify small molecule agonists or antagonists of the thyroid stimulating hormone receptor (TSHR) signaling pathway - wild type cell line counter screen (AID 1259384; calls by dose curve). An outline of the steps: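 Counter screen in untransfected Hek293: compounds (15-point titration, triplicate) plus phosphodiesterase inhibitor Ro20-1724 added after 18 h plating; 30 min RT. Intracellular cAMP via competitive d2/cryptate immunoassay, 1 h incubation.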

The target in experiment [6] is Thyrotropin receptor (Homo sapiens) (UniProt P16473). Description: qHTS assay to identify small molecule antagonists of the thyroid stimulating hormone receptor (TSHR) signaling pathway (AID 1259385; calls by dose curve; note: nearly all actives have a fitted effect of over 20% in size; note: potency is the fitted concentration of half-maximal effect). An outline of the steps:
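Antagonist mode: compound-treated TSHR-expressing HEK293 cells were stimulated with 1.5 ng/mL TSH (final) in presence of Ro20-1724 for 30 min at RT. HTRF cAMP detection after 1 h; each compound tested at 15 concentrations, triplicate.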

Experiment [7] in a line: qHTS assay to identify small molecule agonists of the estrogen receptor alpha (ER-alpha) signaling pathway in the presence of an antagonist - cell viability counter screen (AID 1259386). For activity change, negative = cytotoxicity: series mostly up to about 92 µM.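 Note: cells exposed to compounds for 22 h at 37 °C before the viability read; nearly all actives have a fitted effect of over 30% in size.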 Note: potency is the fitted concentration of half-maximal effect. An outline of the steps:
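In this counter screen, compound effects on VM7Luc4E2 viability were tested in the presence of the antagonist ICI-182,780 at 10.0nM final. Compounds were dosed at 15 concentrations, exposure lasted 22hr, and the CellTiter-Fluor signal was read.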

The target in experiment [8] is Androgen receptor (Homo sapiens) (UniProt P10275). In words: qHTS assay to identify small molecule agonists of the androgen receptor (AR) signaling pathway in the presence of an antagonist (AID 1259381; calls by dose curve; note: nearly all actives have a fitted effect of over 15% in size). A digest of the protocol: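 Reporter-gene luminescence from MDA-kb2 cells exposed 16hr at 37C (0% CO2) to 15-point compound titrations with 3.0uM final nilutamide as AR antagonist.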

The target in experiment [9] is Progesterone receptor (Homo sapiens) (UniProt P06401). In words: qHTS assay to identify small molecule agonists of the progesterone receptor (PR) signaling pathway (AID 1346784; calls by dose curve; note: nearly all actives have a fitted effect of over 30% in size). A digest of the protocol: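 HEK 293T PR-UAS-bla reporter cells, 2% charcoal-stripped FBS; 6 hr settle at 37C/5% CO2, compound (DMSO) 16 hr, LiveBLAzer B/G FRET substrate 2 hr RT, fluorescence intensity read.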

Where “and” joins values, the source holds several entries; their conditions need not be identical. Equal values may be shown once. Results filed as inconclusive are left out. Some compounds were tested as several samples or in several runs, with calls that do not always agree. Calls of active or inactive are those of the source. Unless noted, calls come from the whole dose curve; as a rule, active = well fitted curve in the direction sought with a large enough effect in the repeat runs; inconclusive = weak or mixed curves; inactive = no such curve, though single readings can be large; an effect the other way counts as inactive or inconclusive.
% is set by controls: 0 for no effect and ±100 for the full control effect.

Sequence of Thyrotropin receptor (Homo sapiens) (P16473 whole entry, looked up): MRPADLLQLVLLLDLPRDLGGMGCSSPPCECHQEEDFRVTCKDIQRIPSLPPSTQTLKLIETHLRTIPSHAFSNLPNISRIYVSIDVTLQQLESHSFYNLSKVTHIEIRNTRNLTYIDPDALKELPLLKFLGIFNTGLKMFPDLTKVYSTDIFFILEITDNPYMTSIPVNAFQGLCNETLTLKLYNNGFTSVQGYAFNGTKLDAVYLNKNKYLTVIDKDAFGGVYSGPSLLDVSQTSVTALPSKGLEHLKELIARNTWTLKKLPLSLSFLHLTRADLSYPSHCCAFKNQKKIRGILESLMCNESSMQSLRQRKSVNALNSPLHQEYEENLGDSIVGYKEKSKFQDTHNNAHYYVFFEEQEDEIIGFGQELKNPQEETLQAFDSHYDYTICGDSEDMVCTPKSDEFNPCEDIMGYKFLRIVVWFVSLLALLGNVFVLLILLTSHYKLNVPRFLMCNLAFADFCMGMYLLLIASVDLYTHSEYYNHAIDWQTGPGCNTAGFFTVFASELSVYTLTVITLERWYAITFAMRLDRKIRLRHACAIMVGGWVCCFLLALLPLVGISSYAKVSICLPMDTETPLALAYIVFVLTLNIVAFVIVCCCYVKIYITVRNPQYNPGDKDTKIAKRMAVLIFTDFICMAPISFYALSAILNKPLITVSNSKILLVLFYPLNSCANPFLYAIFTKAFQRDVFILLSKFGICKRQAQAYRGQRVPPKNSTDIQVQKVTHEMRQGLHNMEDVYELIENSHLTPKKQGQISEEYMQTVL
Sequence of Progesterone receptor (Homo sapiens) (P06401 whole entry, looked up): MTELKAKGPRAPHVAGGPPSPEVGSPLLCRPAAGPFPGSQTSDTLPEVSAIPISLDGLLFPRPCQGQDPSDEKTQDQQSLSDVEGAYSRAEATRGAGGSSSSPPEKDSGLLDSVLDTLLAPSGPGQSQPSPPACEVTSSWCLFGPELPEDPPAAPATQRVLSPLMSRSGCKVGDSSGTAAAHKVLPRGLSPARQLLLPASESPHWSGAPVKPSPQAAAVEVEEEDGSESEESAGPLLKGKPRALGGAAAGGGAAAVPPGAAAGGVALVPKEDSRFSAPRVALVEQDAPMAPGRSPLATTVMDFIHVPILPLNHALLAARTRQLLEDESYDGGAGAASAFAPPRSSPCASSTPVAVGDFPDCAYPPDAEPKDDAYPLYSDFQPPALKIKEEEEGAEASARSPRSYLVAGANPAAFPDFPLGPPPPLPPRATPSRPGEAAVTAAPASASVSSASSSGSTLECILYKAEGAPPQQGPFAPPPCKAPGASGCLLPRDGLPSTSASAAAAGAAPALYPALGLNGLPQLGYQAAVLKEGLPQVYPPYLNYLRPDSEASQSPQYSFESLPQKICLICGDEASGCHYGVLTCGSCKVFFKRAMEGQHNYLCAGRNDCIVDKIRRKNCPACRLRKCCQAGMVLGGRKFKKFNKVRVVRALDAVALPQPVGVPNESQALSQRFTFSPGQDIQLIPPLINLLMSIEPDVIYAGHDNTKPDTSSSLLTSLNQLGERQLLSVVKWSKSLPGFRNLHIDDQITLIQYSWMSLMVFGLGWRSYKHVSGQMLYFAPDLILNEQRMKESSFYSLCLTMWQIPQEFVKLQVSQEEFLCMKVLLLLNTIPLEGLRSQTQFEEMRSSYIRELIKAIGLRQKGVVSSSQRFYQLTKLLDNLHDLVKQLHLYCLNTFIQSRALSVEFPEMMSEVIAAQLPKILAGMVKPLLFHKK
Sequence of Estrogen receptor (Homo sapiens) (P03372 whole entry, looked up): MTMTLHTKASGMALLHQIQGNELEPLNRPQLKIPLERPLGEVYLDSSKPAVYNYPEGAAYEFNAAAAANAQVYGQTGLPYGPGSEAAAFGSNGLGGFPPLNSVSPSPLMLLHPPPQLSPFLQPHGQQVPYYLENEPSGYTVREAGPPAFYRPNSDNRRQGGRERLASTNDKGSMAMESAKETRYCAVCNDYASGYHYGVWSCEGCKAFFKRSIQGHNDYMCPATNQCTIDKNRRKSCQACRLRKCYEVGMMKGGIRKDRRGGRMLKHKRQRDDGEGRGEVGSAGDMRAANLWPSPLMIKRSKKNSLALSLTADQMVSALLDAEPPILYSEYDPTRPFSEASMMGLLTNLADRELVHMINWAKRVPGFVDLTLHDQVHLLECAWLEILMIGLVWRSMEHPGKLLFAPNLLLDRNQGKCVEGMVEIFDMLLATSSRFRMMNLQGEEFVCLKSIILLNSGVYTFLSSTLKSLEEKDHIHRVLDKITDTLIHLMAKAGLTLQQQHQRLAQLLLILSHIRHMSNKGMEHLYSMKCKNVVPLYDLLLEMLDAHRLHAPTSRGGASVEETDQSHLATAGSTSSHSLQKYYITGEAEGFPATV
Sequence of Androgen receptor (Homo sapiens) (P10275 whole entry, looked up): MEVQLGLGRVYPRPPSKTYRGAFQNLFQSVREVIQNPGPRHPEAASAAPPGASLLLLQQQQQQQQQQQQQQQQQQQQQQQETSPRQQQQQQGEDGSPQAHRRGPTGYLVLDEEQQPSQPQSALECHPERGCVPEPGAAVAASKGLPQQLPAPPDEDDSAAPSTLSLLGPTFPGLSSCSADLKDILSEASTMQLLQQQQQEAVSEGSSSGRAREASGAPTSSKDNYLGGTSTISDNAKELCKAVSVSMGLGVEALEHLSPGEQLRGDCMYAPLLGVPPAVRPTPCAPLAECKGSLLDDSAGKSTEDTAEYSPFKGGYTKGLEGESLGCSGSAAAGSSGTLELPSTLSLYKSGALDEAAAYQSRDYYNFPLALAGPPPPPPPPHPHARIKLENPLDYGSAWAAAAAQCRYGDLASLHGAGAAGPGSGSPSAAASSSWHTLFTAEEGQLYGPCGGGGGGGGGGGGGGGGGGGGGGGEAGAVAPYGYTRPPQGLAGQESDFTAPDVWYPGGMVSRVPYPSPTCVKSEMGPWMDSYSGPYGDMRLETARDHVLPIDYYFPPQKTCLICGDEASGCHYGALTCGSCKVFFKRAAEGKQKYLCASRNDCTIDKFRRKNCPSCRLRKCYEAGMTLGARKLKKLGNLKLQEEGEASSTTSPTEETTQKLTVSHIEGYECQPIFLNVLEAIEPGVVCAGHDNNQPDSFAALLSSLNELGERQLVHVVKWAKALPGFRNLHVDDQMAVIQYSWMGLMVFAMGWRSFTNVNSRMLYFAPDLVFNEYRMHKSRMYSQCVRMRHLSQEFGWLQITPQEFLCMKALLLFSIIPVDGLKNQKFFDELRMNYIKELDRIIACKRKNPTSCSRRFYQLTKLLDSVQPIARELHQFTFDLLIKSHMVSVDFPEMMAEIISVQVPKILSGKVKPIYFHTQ

Regarding `CC(=O)O[C@]1(C(C)=O)CC[C@H]2[C@@H]3C[C@H](C)C4=CC(=O)CC[C@]4(C)[C@H]3CC[C@@]21C`, the Potency result in experiment [1], in experiment [2], in experiment [3], in experiment [4], in [5] and in experiment [6] was “inactive” in each case. Moreover, in experiment [7], the Potency result was “inactive”.

As to `CC1=CC(=O)c2ccccc2C1=O`, the Potency in [1] is 43.3 µM (active); in [2], 24.3 µM (active) and 26.6 µM (active); in experiment [3] it was 24.3 µM (active); in experiment [7] it was 38.6 µM (active) and inactive. The Potency entry in experiment [8], in experiment [4] and in experiment [9] was “inactive” in each case.

For the molecule `CCN1CCCC1CNC(=O)c1cc(S(=O)(=O)CC)c(N)cc1OC` (stereo not given), the Potency entry in [1], in experiment [2], in experiment [3], in [4], in [5] and in experiment [6] was “inactive” in each case. Further, the Potency entry in [7] was “inactive”.

Consider `Cc1cccc2n[nH]nc12`, for which the Potency entry in [1], in experiment [2], in experiment [3], in experiment [5], in experiment [6] and in experiment [7] was “inactive” each time.

As for `CCn1cc(C(=O)O)c(=O)c2cc(F)c(N3CCNC(C)C3)c(F)c21` (stereo not given), the Potency result in experiment [1], in experiment [2], in experiment [3], in experiment [4], in experiment [5] and in experiment [6] was “inactive” throughout. Besides, the Potency result in experiment [7] was “inactive”.

In the case of `CCCC(=O)c1ccccc1`, the Potency entry in experiment [1], in experiment [2], in experiment [8], in [3], in experiment [5] and in experiment [6] was “inactive” in each case. Further, the Potency entry in experiment [7] and in experiment [9] was “inactive” in each case.

Turning to `Cc1cc(C2(c3cc(C)c(O)cc3C)OS(=O)(=O)c3ccccc32)c(C)cc1O`, the Potency in [1] was 54.5 µM (active) and 27.3 µM (active); in experiment [4], 43.3 µM (active) and inactive; in [7], 30.6 µM (active) and 21.7 µM (active). The Potency entry in experiment [2], in experiment [3], in [5], in [6] and in experiment [9] was “inactive” throughout.

For the molecule `Cc1ccc(-c2cc(C(F)(F)F)nn2-c2ccc(S(N)(=O)=O)cc2)cc1`, the Potency entry in experiment [1], in [8], in experiment [4], in experiment [5], in experiment [6] and in experiment [7] was “inactive” in each case. In addition, the Potency result in experiment [9] is “inactive”. For the same molecule, the Potency was 60.9 µM (active) and 34.4 µM (active) and inactive in [2]; 61.1 µM (active) and inactive in experiment [3].

On to `O=C(O)CP(=O)(O)O`, for which the Potency entry in experiment [1], in [2], in [3], in experiment [4], in experiment [5] and in experiment [6] was “inactive” in each case. Further, the Potency result in [7] and in experiment [9] was “inactive” in each case.

In the case of `c1ccc2cc3c(ccc4ccccc43)cc2c1`, the Potency result in experiment [1], in [2], in experiment [3], in experiment [5], in experiment [6] and in experiment [7] was “inactive” throughout.

`CC[C@]1(O)C[C@@H]2CN(CCc3c([nH]c4ccccc34)[C@@](C(=O)OC)(c3cc4c(cc3OC)N(C)[C@H]3[C@@](O)(C(=O)OC)[C@H](OC(C)=O)[C@]5(CC)C=CCN6CC[C@]43[C@@H]65)C2)C1`: the Potency entry in experiment [1], in experiment [2], in experiment [3], in [5] and in [6] was “inactive” throughout. For the same molecule, the Potency in [7] was 10.6 µM (active).

As for `CNCCC(Oc1ccc(C(F)(F)F)cc1)c1ccccc1` (stereo not given), the Potency was 53.8 µM (active) and 26.6 µM (active) in experiment [1]; 26.9 µM (active) and 13.3 µM (active) in [2]; 24 µM (active) and 11.9 µM (active) in experiment [3]; 67.7 µM (active) and inactive in [6]. Besides, the Potency entry in [5] and in [7] was “inactive” each time.

With `CNC1(C)C2CCC(C2)C1(C)C` (stereo not given), the Potency result in experiment [1], in experiment [2], in [3] and in [5] was “inactive” throughout.

`Cc1c(O)cccc1C(=O)N[C@@H](CSc1ccccc1)[C@H](O)CN1C[C@H]2CCCC[C@H]2C[C@H]1C(=O)NC(C)(C)C`: the Potency is 53 µM (active) and 23.7 µM (active) in [1]; 23.7 µM (active) and 18.8 µM (active) in experiment [2]; 16.8 µM (active) and 23.7 µM (active) in experiment [3]; 29.8 µM (active) and 11.9 µM (active) in experiment [7]. In addition, the Potency result in [8], in experiment [5] and in [6] was “inactive” each time.

For the molecule `CCCOC(=O)c1cc(O)c(O)c(O)c1`, the Potency entry in experiment [1], in experiment [2], in experiment [3], in experiment [4], in experiment [5] and in experiment [6] was “inactive” each time. The Potency result in experiment [9] was “inactive”.

With `CC[C@@H](N)CO`, the Potency entry in [1], in experiment [2], in [3], in experiment [4], in experiment [5] and in experiment [6] was “inactive” each time. The Potency result in [7] and in [9] was “inactive” in each case.

For the molecule `CN(C)c1ccc(C(=C2C=CC(=[N+](C)C)C=C2)c2ccccc2)cc1`, the Potency in experiment [1] was 3.86 µM (active) and 3.35 µM (active) and 2.66 µM (active); in experiment [2] it was 5.31 µM (active) [middle of 4 runs]; in experiment [3], 7.5 µM (active) [middle of 4 runs]; in experiment [6], 29.8 µM (active) and inactive. Further, in [5], the Potency entry is “inactive”.

Take `CC1COc2c(N3CCN(C)CC3)c(F)cc3c(=O)c(C(=O)O)cn1c23` (stereo not given): the Potency result in experiment [1], in experiment [2], in [3], in experiment [5], in experiment [6] and in experiment [7] was “inactive” throughout. In addition, the Potency result in experiment [9] was “inactive”.

On to `NC(Cc1ccc(Cl)cc1)C(=O)O` (stereo not given), for which the activity change, negative = cytotoxicity in [1] is 4.35% [at 0.35 µM] (inactive); in experiment [2], -2.17% [at 0.349 µM] (inactive); in experiment [3] it was -0.284% [at 0.349 µM] (inactive); in experiment [7], 2.8% [at 0.349 µM] (inactive). Further, the cAMP activity change in [5] was -3.62% [at 0.349 µM, stronger effect = higher value] (inactive). Besides, in experiment [6], the activity change, negative = inhibition was 0.481% [at 0.349 µM] (inactive). For the same molecule, the activation in [9] is -4.74% [at 0.349 µM] (inactive).

With `c1ccc2c(c1)-c1cccc3c1c-2cc1ccccc13`, the Potency entry in [1], in experiment [2], in experiment [3], in experiment [4], in experiment [5] and in experiment [6] was “inactive” each time. In experiment [7], the Potency entry is “inactive”.

For `O=C(Oc1ccccc1)c1ccccc1O`, the Potency entry in experiment [1], in experiment [2], in experiment [3], in experiment [4], in experiment [5] and in experiment [6] was “inactive” each time. The Potency result in [7] and in [9] was “inactive” in each case.

As to `O=C(O)c1cccc(C(=O)O)c1`, the Potency result in experiment [1], in experiment [2], in [3], in [4], in experiment [5] and in experiment [6] was “inactive” throughout. Moreover, the Potency result in [7] and in [9] was “inactive” in each case.

For `NCCCCCC(=O)O`, the Potency result in experiment [1], in [2], in experiment [3], in experiment [4], in experiment [5] and in [6] was “inactive” each time. The Potency entry in experiment [7] and in experiment [9] was “inactive” throughout.

Turning to `CC1=C(C=O)C(C)(C)CC=C1`, the Potency entry in experiment [1], in [2], in experiment [3], in experiment [5], in experiment [6] and in experiment [7] was “inactive” throughout.

With `CCC[C@H](N[C@@H](C)C(=O)N1[C@H](C(=O)O)C[C@@H]2CCCC[C@@H]21)C(=O)OCC`, the Potency result in [1], in experiment [2], in [3], in [4], in experiment [5] and in [6] was “inactive” in each case. In addition, the Potency entry in experiment [7] and in [9] was “inactive” throughout.
